Screening data deposited in PubChem by National Center for Advancing Translational Sciences (NCATS).
HT1080NT lethal – kills 2HG-producing HT-1080-NT fibrosarcoma cells | HT-1080-NT fibrosarcoma viability, CellTiter-Glo ATP luminescence, 48 h | Potency, µM (series often up to 46.1 µM), without a hit: at the top dose activity, negative = less viability, hits mostly cytotoxic | 1.6% of 360,000 active;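 also: NT is the 2HG producing partner of a matched IDH1 knockdown line; potency is read from the fitted curve at half-maximal effect; 0% = DMSO-treated cells and -100% = media-only wells without cells; nearly all actives have a fitted effect of over 55% in size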
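750 cells/well, RPMI + 5% FBS; 2 h settle, compound pin-transfer, 48 h at 37 degrees C. CellTiter-Glo 10 min RT, luminescence. Normalized to DMSO and media-only wells.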
IL-1B inflam inh – blocks inflammasome-driven IL-1 beta release; THP-1 LPS/ATP IL-1B secretion, AlphaLISA, 16 h; stronger effect = lower value; activity change, % at 57.5 µM; 4.7% of 360,000 active; AID 743279; in the data active = activity change below about -50%; inconclusive = mostly about -30% to -49%
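THP-1 cells pretreated 1 hr with compounds (up to 57.5 uM final), then stimulated with LPS (250 ng/mL final) plus ATP (1.25 mM final); secreted IL-1B measured by AlphaLISA after 16 hr, decreased signal indicating inhibition.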
DT40 TDP1 CPT – DT40-hTDP1 cell growth loss with CPT; Potency, µM (doses to about 46.2 µM), inactives show top-dose activity change, negative = growth inhibition, usual class: inhibitors; AID 686979; 12% of 420,000 active; chicken DT40 Tdp1-/-;hTDP1 cells + 20 nM CPT, ATP luminescence, 48 h; also: potency is read from the fitted curve at half-maximal effect; nearly all actives have a fitted effect of over 55% in size
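Chicken DT40 Tdp1-/- cells stably complemented with human TDP1 were seeded at 400 cells/well in medium containing 20 nM camptothecin, exposed to pin-transferred compounds, and grown at 37 °C for at least 48 hr. Viability was read as ATP luminescence.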
HT1080 IDH1KD tx – toxicity to HT-1080 IDH1 knockdown cells (counter line). 2% of 360,000 active. Potency, µM (series often up to 46.1 µM), inactives show at the top dose activity, negative = toxicity, actives largely listed as cytotoxic. AID 686971. HT-1080 IDH1 knockdown viability, ATP luminescence, 48 h;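 also: potency is read from the fitted curve at half-maximal effect; 0% = DMSO wells and -100% = cell-free medium wells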
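% activity derives from luminescence (CellTiter-Glo), normalised to DMSO and no-cell wells. HT-1080-IDH1KD cells, 750/well, had 48 h compound exposure at 37 °C.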
DT40 TDP1 no CPT – qHTS for Inhibitors of human tyrosyl-DNA phosphodiesterase 1 (TDP1): qHTS in cells in absence of CPT. DT40 Tdp1-/- hTDP1 cells, no CPT, ATP luminescence, 48 h. Potency, µM (titrated, usually from 46.2 µM), without a hit: at the highest dose activity change, negative = growth inhibition, actives largely listed as inhibitors. 15% of 420,000 active. AID 686978, 2013; also: potency is read from the fitted curve at half-maximal effect; nearly all actives have a fitted effect of over 55% in size
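Cells were dispensed at 400 per well, compounds added by pin tool, plates incubated ≥48 hr at 37 °C, then CellTiter-Glo added for 30 min at room temperature before luminescence reading. Line: DT40 Tdp1-/- complemented with hTDP1; camptothecin omitted.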
ELG1 repair inh – blocks ELG1-dependent DNA repair in HEK293T cells | 2.3% of 330,000 active | HEK293T ELG1-luciferase reporter, luminescence, 16 h; DNA damage induced by 5-fluorouridine | Potency, µM (doses to about 46.1 µM), inactives show at the top dose activity change, negative = inhibition, usual class: inhibitors; also: potency is read from the fitted curve at half-maximal effect; nearly all actives have a fitted effect of over 55% in size
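5-Fluorouridine DNA damage + compound/DMSO, 2,000 cells/well, 16 h, 37 °C/5% CO2. ONE-Glo, 30 min RT, luminescence. Readout = decrease in reporter signal.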
The depositor's hits bear a star; ? = inconclusive; . = no result given; [ ] = another dose, or the depositor's remark. A selection: hits, their analogues and other compounds. The true share with any hit is near 19%. Unless noted, calls follow the shape of the dose curve; as a rule, active = well fitted curve in the direction sought with a large enough effect; inconclusive = small, poorly fitted or top-dose-only effect, or another doubt; inactive = no such curve, though single readings can be large; an effect the other way counts as inactive or inconclusive. Unless noted, % is scaled to controls: 0 for no effect and ±100 for the full control effect.

SMILES	HT1080NT lethal	IL-1B inflam inh	DT40 TDP1 CPT	HT1080 IDH1KD tx	DT40 TDP1 no CPT	ELG1 repair inh
CCCCN(CC)C(=O)CSc1c2c(nc3ccc(Cl)cc13)CCCC2	.	.	7.3µM*	.	16µM*	.
COc1ccc(CN2CCN(C(=O)c3cccc4ccccc34)CC2)cc1Br	?	-65*	-5%	?	?	?
Cc1ccc(NS(=O)(=O)c2ccc(C(=O)N3CCN(c4ccccn4)CC3)cc2)cc1	-6%	-19	13µM*	-3%	12µM*	15µM*
CCOc1ccccc1N1CC(C(=O)N(C)Cc2cccnc2)CC1=O (centres undefined)	6%	12	11%	12%	2%	1%
COc1cccc(-c2nc(NCCNC(C)=O)c3ccccc3n2)c1	.	.	0%	.	-20%	.
COc1ccc(NC(=O)N2CCCCCC2)cc1	24%	-5	15%	24%	-3%	?
CC[C@H](C)C(=O)O[C@H]1CCC=C2C=C[C@H](C)[C@H](CC[C@@H]3C[C@H](O)CC(=O)O3)[C@H]21	.	.	19µM*	.	13µM*	.
C=C1SC(=Nc2c(C)cc(C)cc2C)N(C(=O)c2sc3ccccc3c2Cl)C12CCCCC2	3%	-9	?	10%	21µM*	-25%
COc1cccc(CNC(=O)C2CCC(CNS(=O)(=O)c3ccc(Br)s3)CC2)c1 (centres undefined)	.	.	23µM*	.	?	.
CCOC(=O)C1=C(C)NC(C)=C(C(=O)OCC)C1C(=O)OCC(=O)N1c2ccccc2CC1C (centres undefined)	-18%	?	?	-3%	18µM*	23µM*
COc1ccc(CNc2ncnc3sccc23)cc1OC	?	19	8.2µM*	-27%	7.3µM*	?
COc1cccc2c(SCC(=O)N/N=C/c3ccc(O)c(O)c3)cc(C)nc12	-16%	-64*	-27%	?	?	0%
CC(=O)N1CCC2(CCCN(c3ccc(-c4ccccc4)cc3)C2)CC1	.	.	?	.	16µM*	.
CCOc1ccc(NS(=O)(=O)c2ccc(C(=O)N(C)CC(=O)Nc3cccc(OC)c3)cc2)cc1	-3%[9.24 µM]	13	18µM*	?	16µM*	.
CC(=O)c1ccc(NC(=O)C(C)n2nc(-c3ccccc3)ccc2=O)cc1 (centres undefined)	.	.	-1%	.	-6%	.
COCCCn1c(=N)c(C(=O)NCc2ccco2)cc2c(=O)n3ccccc3nc21	.	.	-1%	.	-28%	.
COc1ccc(C(C)=O)cc1CSc1ccc2c(c1)OCCO2	-10%	-3	-20%	-2%	-28%	-5%
COc1ccc2c(c1)CCc1c(C(=O)N(C)c3ccccc3)noc1-2	-1%	-19	-27%	-8%	-12%	?
COC(=O)c1ccc2nc(-c3ccccc3)c(Cc3ccc(C)cc3)n2c1	2%	23	?	1%	?	.
CC(C)C(c1nnnn1C1CCCC1)N1CCc2ccccc21 (centres undefined)	-5%	7	?	-4%	?	-11%
CCOC(=O)c1cnn(-c2ccccc2)c1-n1cccc1C(=O)C(=O)Nc1ccccc1C(F)(F)F	-13%	0	?	-9%	21µM*	4%
CCOc1cc(/C=N\Nc2ccc([N+](=O)[O-])cc2)ccc1OCC(=O)Nc1ccc(C)c(C)c1	-1%	87	23µM*	3%	15µM*	?
COc1ccc(-c2cc(C(=O)Nc3cccc(S(=O)(=O)NCc4ccco4)c3)c3ccccc3n2)cc1OC	0%	?	10µM*	-12%	6.5µM*	5.2µM*
O=C(CSc1nccc(=O)[nH]1)NC1CCCCCCC1	8%	11	-4%	0%	12%	11%
CCCSc1nc2sc3c(c2c(=O)n1-c1ccc(C)c(Cl)c1)CCN(C(C)=O)C3	.	.	23µM*	.	23µM*	.
SMILES	HT1080NT lethal	IL-1B inflam inh	DT40 TDP1 CPT	HT1080 IDH1KD tx	DT40 TDP1 no CPT	ELG1 repair inh
O=C(Nc1ccccc1C(=O)N1CCCCC1)c1cc(F)c(F)cc1Cl	2%	-3	-2%	-26%	-5%	18%
OCCCC1CCCN(Cc2cn[nH]c2-c2ccc(F)cc2F)C1 (centres undefined)	17%	-17	-3%	0%	-4%	-28%
COc1cccc(CNC(=O)CSc2nc(=O)[nH]c3c2CCCC3)c1	.	.	9%	.	-5%	.
O=C(NC1CCCC1)C1C(c2ccc(C(F)(F)F)cc2)=Nc2ccccc2N1C(=O)c1cc2ccccc2[nH]1 (centres undefined)	-29%	24	?	-25%	13µM*	.
O=C(COC(=O)CNC(=O)c1ccccc1Cl)NC1CC1	3%	11	-5%	2%	-1%	?
C=CCC[C@@H](Cc1ccc(F)cc1)C(=O)OC[C@H](Cc1c[nH]c2ccccc12)NC(=O)[C@H](CC=C)CC(=O)N(CCO)Cc1ccccc1	?	-7	15µM*	?	21µM*	18µM*
O=C(Nc1cccc(F)c1)Nc1ccc2c(c1)OCO2	-21%	-67*	?	-26%	?	?
Cc1ccc(S(=O)(=O)N2CCOCC2)cc1NC(=O)CNCc1ccc(Cl)cc1Cl	-8%	-4	?	-14%	16µM*	23µM*
Cc1nc(-c2ccc(S(=O)(=O)Oc3ccc(Cl)cc3Cl)s2)cs1	?	-1	13µM*	?	18µM*	?
Cc1ccc(S(=O)(=O)Nc2ccc3ccccc3c2[N+](=O)[O-])cc1	?	25	?	-21%	?	.
c1cnc2c(-c3nccc4c3[nH]c3ccccc34)cccc2c1	.	.	17%[9.04 µM]	.	-11%[9.04 µM]	.
Cc1cn([C@H]2C[C@H](O)[C@@H](CCC(=O)NCc3ccccc3)O2)c(=O)[nH]c1=O	10%	164	-98%	5%	-106%	.
COc1cc(-c2noc(CSc3nc(-c4ccccc4)cc(=O)[nH]3)n2)cc(OC)c1OC	.	.	-8%	.	-22%	.
COc1ccc(C(=O)CNc2ccc(C)cc2C)cc1	-16%	-15	-12%	3%	?	?
N#Cc1ccc(-c2c(-c3ccccc3)ncc3cc(F)ccc23)cc1	-22%	-2	10µM*	-10%	16µM*	?
CCOC(=O)c1c(C)[nH]c(C)c1S(=O)(=O)NCCN1CCN(c2cc(Cl)ccc2C)CC1	?	-51*	?	?	13µM*	?
C[C@H](CO)N1C[C@H](C)[C@@H](CN(C)C(=O)Nc2ccc3c(c2)OCO3)Oc2c(NC(=O)Nc3ccc(C(F)(F)F)cc3)cccc2C1=O	?	0	13µM*	?	?	10µM*
CCC(C(=O)NC(C)(C)C)N(Cc1ccccc1Cl)C(=O)c1snc(C(N)=O)c1N (centres undefined)	7%	27	-4%	1%	8%	-26%
Cc1ccc(CN(Cc2ccco2)C(=O)COc2cc(C)c(Cl)c(C)c2)cc1	.	.	21µM*	.	13µM*	.
Cc1sc2nc(CSCC(=O)Nc3ccc(N4CCOCC4)cc3)[nH]c(=O)c2c1C	0%	0	?	2%	?	4%
